# Test results as given in PubChem BioAssay AID2315 (National Center for Advancing Translational Sciences (NCATS), 2010).
# Several values for one entry are separate records, joined by “and”; a condition that tells them apart may be missing. Identical values can stand only once. Out of some 290,000 compounds screened, about 27,000 (9.3%) were called active. Only a selection was taken, and actives are over-represented in it overall. A number with no mark means an inactive call. No stated cut-off is given here; in the data, active means inhibition mostly above about 28% (no sharp cut-off); inactive means mostly below about 43%.
# Assay: A qHTS for Small Molecule Inhibitors of Shiga Toxin; further: 0% is about no effect
# Settings: Vero cells, Shiga toxin protein synthesis inhibition reporter; at 38.7 µM, active compounds read high
row,SMILES,inhibition
1,CCCC(=O)N1CCN(c2nnc(-c3ccc(C)cc3)c3ccccc23)CC1,-11.9%
2,CC(C(=O)N=Nc1c(O)n(C)c2ccc(Br)cc12)n1cnc2ccccc2c1=O (centres undefined),-6.1%
3,COC(=O)c1cc(-c2cccs2)nc2ccccc12,-1.63%
4,Nc1ccccc1C(=O)NC1CCCCNC1=O (centres undefined),2.5%
5,COc1ccc(CNC(=O)[C@H](Cc2c[nH]c3ccccc23)NC(C)=O)cc1OC,-6.62%
6,COc1ccc([N+](=O)[O-])cc1NC(=O)CCc1ccccc1,17%
7,CC(C)C(=O)NCC(c1cccs1)S(=O)(=O)c1ccc(F)cc1 (centres undefined),2.44%
8,Cc1cc(OCC(=O)Nc2c(C)n(C)n(-c3ccccc3)c2=O)ccc1[N+](=O)[O-],-12.8%
9,COc1ccccc1C(=O)Oc1ccc(N2C(=O)CCC2=O)cc1,-6.4%
10,O=C1CCNCCN1[C@H](CO)Cc1ccccc1,-8.58%
11,O=C(Nc1cccc(-n2cnnn2)c1)c1cccnc1,-4.33%
12,O=C1Nc2cc(C(=O)N3CCC(N4CCCCC4)CC3)ccc2S/C1=C\c1ccccc1,-12.8%
13,Cc1ccc(NC(=O)c2ccn(C(=O)Nc3ccccc3)n2)c(C)c1,92.2% (active)
14,COc1ccc(-n2c(=O)[nH]c3cc(C(=O)NCCc4ccc(OC)c(OC)c4)ccc3c2=O)c(OC)c1,3.16%
15,CC(C)=C1SC(N2CCN(c3cccc(C)c3)CC2)=NC1=O,-21.2%
16,CC1CN(S(=O)(=O)c2cccc(C(F)(F)F)c2)CN1C(=O)N1CCOCC1 (centres undefined),29.9%
17,Cc1cccc([C@@H]2[C@@H]3C(=O)N(C)C(=O)[C@@H]3[C@@H]3C(=O)Nc4ccccc4C(=O)N23)c1,-2.83%
18,CCN(CC)CCCNC(=O)Cn1cnc2sc(C)c(S(=O)(=O)N3CCN(c4ncccn4)CC3)c2c1=O,-11.2%
19,COC(=O)c1cn(CC(=O)NCc2cccs2)c2ccccc12,64.8% (active)
20,CCc1nc2sc(C(=O)O)c(N)c2c2c1CCCC2,-12.9%
21,Cc1nn2cc(-c3ccc(Cl)cc3)cnc2c1Br,38.8% (active)
22,Cc1cc(NC(=O)Nc2c[nH]c(=O)[nH]c2=O)ccc1Br,-3.83%
23,CCCC(=O)Nc1ccc2c(c1)nc(CCNC(=O)c1ccco1)n2C,-1.85%
24,CCCCCCOC(=O)NCC(O)c1ccccc1 (centres undefined),85.6% (active)
25,O=C(COc1ccc(Cl)cc1)NCCSc1ccccc1,-8.84%

row,SMILES,inhibition
1,O=C(Nc1cccc(C(=O)N2CCCC2)c1)c1ccccc1,-3.28%
2,CC(=O)OCCN(CCCn1c(-c2ccncc2)nc2ccccc21)c1nc(-c2ccc(C)cc2)cs1,-1.86%
3,CCCN1CCn2c3c(c4cc(Br)ccc42)CCCC31 (centres undefined),31.7% (active)
4,CC(c1ccco1)N(C(=O)Nc1ccccc1)C1CCCCC1 (centres undefined),71.5%
5,COCCNc1ccc(-c2n[nH]c(=O)c3ccccc23)cc1[N+](=O)[O-],-2.3%
6,CC(C)(C)c1ccc(C(=O)N2CCN(CCNC(=O)C(=O)Nc3ccc(F)cc3)CC2)cc1,-6.99%
7,CC(=O)c1cccc(NC(=O)c2ccncc2)c1,-0.119%
8,O=c1c2cc(-c3ccccc3)sc2nc2n1N=C(c1cccs1)CS2,100% (active)
9,Brc1ccc(CSc2ccc(-c3ccco3)nn2)cc1,99.8% (active)
10,CCC(C)(C)n1nnnc1C(c1ccc(OC)c(OC)c1)N1CCN(C(=O)c2ccco2)CC1 (centres undefined),-11.9%
11,O=C(NC(Cc1ccc(O)cc1)C(=O)O)/C(=C/c1ccccc1)NC(=O)c1ccccc1 (centres undefined),8.2%
12,CC(NC(=O)C(=O)Nc1nccs1)c1ccccc1 (centres undefined),-4.59%
13,Cc1cccc(CSc2nnc(NC(=O)CSc3nnc(C)s3)s2)c1,-22%
14,COc1ccccc1CN1CCNC(=O)C1CC(=O)N(C)CC1CCOCC1 (centres undefined),-2.77%
15,COc1ccc(N(CC(=O)Nc2ccc(F)c(F)c2)S(=O)(=O)c2c(C)[nH]c(=O)[nH]c2=O)cc1,-5.76%
16,COc1ccc(C(=O)NCCSc2ccccc2C)cc1,47.6% (active)
17,Cc1cc(=O)[nH]c(N/N=C/c2ccc3c(c2)OCCO3)n1,44.5% (active)
18,O=C(O)c1ccc(N/N=C/c2ccc3ncccc3c2)cc1,45.9% (active)
19,Cc1cc(C)n(S(=O)(=O)c2cccc([N+](=O)[O-])c2)n1,-4.69%
20,CC(Cc1cccs1)N(Cc1ccc(Cl)cc1)C(=O)c1ccncc1 (centres undefined),-3.64%
21,O=C(N/N=C/c1c[nH]c2ccccc12)c1ccccc1O,46.2% (active)
22,CCN(C(=O)CSc1nnc(-c2ccncc2)o1)c1ccccc1,-4.1%
23,O=C1C[C@@H](c2ccc3ccccc3c2)N1S(=O)(=O)c1ccccc1[N+](=O)[O-],-7.61%
24,Cc1nn(CC(=O)N/N=C/c2ccc(F)cc2)c(C)c1[N+](=O)[O-],-12.8%
25,Cc1cc(N2CCN(c3ccccc3)CC2)nc(N2CCOCC2)n1,-8.49%

row,SMILES,inhibition
1,Cc1ccc(NC(=O)OCc2cncs2)cc1,70.8% (active)
2,COc1cccc(CNc2nc(C(F)(F)F)nc3ccccc23)c1,-1.59%
3,COc1ccc(S(=O)(=O)Nc2ccc(O)c(Sc3nc4ccccc4s3)c2)cc1,-14.7%
4,O=C(CNC(=O)C(c1ccccc1)c1ccccc1)N/N=C\c1ccc2c(c1)OCO2,66.2% (active)
5,CC(=O)Nc1ccn(Cc2c(F)cccc2Cl)n1,64.3% (active)
6,O=S(=O)(NC1CCCCC1N1CCCCC1)c1ccc(Cl)cc1 (centres undefined),-21.5%
7,O=C(O)Cn1c(Cc2ccccc2)nc2ccccc21,-5.35%
8,O=C(CN(Cc1ccc(Br)cc1)S(=O)(=O)c1ccccc1)NCc1ccncc1,-14.3%
9,CC1=CCC2C(=O)N(c3cccc(C(=O)NC(C)c4ccccc4)c3)C(=O)C2C1 (centres undefined),-6.84%
10,O=c1ccc(-c2ccc(S(=O)(=O)Nc3ccccc3)o2)n[nH]1,-5.64%
11,COc1cccc(NC(=O)C2CCCN(c3ncnc4c3nc3n4CCCCC3)C2)c1 (centres undefined),-3.78%
12,O=C(c1cc2ccccc2s1)N1CCN(c2ccccn2)CC1,9.52%
13,COc1cc(C(=O)N[C@@H](C)C(=O)NCc2ccco2)cc(OC)c1OC,-3.33%
14,C/C(=N\NC(=S)Nc1ccc(C)cc1)c1cc2ccccc2o1,30.5%
15,O=C1C2C3C=CC(C4CC34)C2C(=O)N1/N=C/c1ccc(-c2ccccc2[N+](=O)[O-])o1 (centres undefined),61.9%
16,COc1ccc(N2CCC(N3CCN(C)C(CCO)C3)CC2)cc1 (centres undefined),0.592%
17,O=S(=O)(Cc1nnnn1-c1ccccc1)c1ccccc1,-12.2%
18,CCN(CC)c1ccc(C(=O)N/N=C(\C)c2cccc(OC)c2)cc1,22.3%
19,Oc1ccc(-c2nncn2-c2ccccc2)cc1,-7.57%
20,Cc1cnc(NC(=O)CSc2nnc(-c3ccccc3)n2Cc2ccccc2)s1,-7.47%
21,Cc1ccc(C(=O)NNC(=O)OC(C)(C)C)c(Cl)c1,90.5% (active)
22,COc1ccc(Cl)cc1C(=O)NCc1cn(C)nc1C,-46.7%
23,COc1ccc(CCN2CC(C(=O)NCCN3CCNC3=O)CCC2=O)cc1 (centres undefined),1.29%
24,CN1C(=O)c2ccc(C(=O)Nc3ccc(Br)cn3)cc2C1=O,-3.25%
25,O=C(CCc1ccccc1)Nc1ncc([N+](=O)[O-])s1,85.8% (active)

row,SMILES,inhibition
1,CCCCNC(=O)CSc1nnc(-c2ccco2)n1C,-13.5%
2,Cc1cc(-c2nnc(SCC(=O)Nc3ccc(F)cc3)n2N)n[nH]1,12.4%
3,N/C(=N\OC(=O)CCC1CCCCC1)c1ccccn1,84.9% (active)
4,COc1cc(/C=C2\SC(=O)NC2=O)ccc1OCc1ccc(Cl)nc1,-5.05%
5,CCOC(=O)c1cnc(SCc2nc(N)nc(Nc3ccc(OC)cc3)n2)nc1N,19.9%
6,CN1CN(C)c2ccc([N+](=O)[O-])c3cccc1c23,4.19%
7,COc1ccc(Cl)cc1C(=O)Nc1ccc(N(C)C(C)=O)cc1,22.6%
8,COC(=O)Cc1ccc(NC(=S)NCc2ccccc2)cc1,-2.18%
9,Cc1oc2cc3oc(=O)ccc3cc2c1C,40.7% (active)
10,Cc1ccc2c(c1)N(C(=O)CCC(=O)NCc1cccnc1)CCO2,3.18%
11,O=C(NCc1ccccn1)C1CCN(S(=O)(=O)c2ccc(Br)cc2)CC1,-33.7%
12,COC(=O)c1sc(-c2ccc(C(C)(C)C)cc2)cc1NC(=O)/C=C/C(=O)O,108% (active)
13,Cc1ccc(NC(=O)c2ccccn2)cc1S(=O)(=O)N1CCOCC1,28%
14,CCC(C)Sc1nnc(-c2c[nH]c3ccccc23)n1CCOC (centres undefined),11.2%
15,COc1cccc(C(=O)NCCSc2ccc(Br)cc2)c1,0.537%
16,CCN(CC)CCNC(=O)CCCCCn1c(=O)[nH]c2cc(C(=O)OC)ccc2c1=O,11.7%
17,CCOc1ccc(NC(=O)CC2NCCNC2=O)cc1 (centres undefined),13.1%
18,CCOC(=O)c1c(C)[nH]c2c1-c1ccccc1C(=O)C2=O,31.2%
19,Cc1ccc(OCCCCc2c(C)n[nH]c2C)cc1,25.2%
20,COCCN(C(=O)C(C)C)c1nnc(-c2ccc(C(C)(C)C)cc2)s1,24.3%
21,COc1ccc(NS(=O)(=O)c2ccc3oc(SCC(N)=O)nc3c2)cc1,-13.2%
22,CN(C(=O)CSc1nncc2ccccc12)C1CCCCC1,69.8% (active)
23,COCCNc1cc(-c2ccccc2)nc2cc(-c3cccc(F)c3)nn12,13.9%
24,O=C(Cn1c[n+](CC(=O)c2ccc([N+](=O)[O-])cc2)cn1)c1ccc([N+](=O)[O-])cc1,-3.01% and 31.4%
